# BAZ2B block: qHTS Assay for Inhibitors of BAZ2B | Bromodomain adjacent to zinc finger domain protein 2B (Homo sapiens), Q9UIF8 | AlphaScreen BAZ2B-H3K14Ac peptide displacement | Potency, µM (highest dose often 114 µM), for the others: top-dose activity change, negative = inhibition, most hits filed as inhibitors | hit rate 4.4% among 360,000; further: on the % scale 0 is the no-effect control and ±100 the full control effect; nearly all actives have a fitted effect of over 60% in size
#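 BAZ2B (50 nM) with biotin-H3(5-23)K14Ac peptide (50 nM) in PBS pH 7.4, 0.01% Tween-20, preformed 30 min, then compound 30 min at room temperature; top concentration 110uM. AlphaScreen streptavidin donor/nickel chelate acceptor beads (10 ug/mL final), 20 min dark, signal read.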
# Sfp inh: qHTS Assay for Inhibitors of Bacillus subtilis Sfp phosphopantetheinyl transferase (PPTase); 4'-phosphopantetheinyl transferase ffp (Bacillus subtilis), Q9F4F7; Biochemical Sfp PPTase activity, qHTS; Potency, µM, for the others: largest response in the series, negative = inhibition, usual class: inhibitors; hit rate 3.5% among 310,000;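 further: the enzyme is Sfp with the accession as filed and its product quenches rhodamine fluorescence; 0% = enzyme reaction without inhibitor and -100% = no enzyme wells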
#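 Fluorescence-quenching assay: 15 nM Sfp-PPTase preincubated 15 min at room temperature with compound, then 5 uM rhodamine-CoA and 12.5 uM BHQ-2-labelled YbbR peptide added. Fluorescence (ex 525/em 598 nm) read at start and after 30 min; difference gives rate.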
# G9a block: qHTS Assay for Inhibitors of Histone Lysine Methyltransferase G9a; Histone-lysine N-methyltransferase EHMT2 (Homo sapiens), Q96KQ7; G9a H3K9 monomethylation, AlphaScreen, 2 h; Potency, µM (doses to about 102 µM), for inactives: at the top dose activity, negative = inhibition, actives largely listed as inhibitors; hit rate 8.8% among 350,000; further: on the % scale 0 is the no-effect control and ±100 the full control effect; nearly all actives have a fitted effect of over 75% in size
#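 Quantitative HTS format: methyltransferase activity on a biotin-tagged H3K9 peptide is measured by AlphaScreen, using a rabbit anti-monomethyl-H3K9 antibody with streptavidin donor and anti-IgG acceptor beads. Final levels are 20 nM enzyme, 500 nM peptide, 20 uM SAM; 2 h RT.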
# HP1b binding inh: HTS for Inhibitors of HP1-beta Chromodomain Interactions with Methylated Histone Tails; Chromobox protein homolog 1 (Homo sapiens), P83916; AlphaScreen HP1-beta / biotin-H3K9me3 peptide binding; Potency, µM (series often up to 114 µM), without a hit: at the highest dose activity change, negative = inhibition, most hits filed as inhibitors; hit rate 0.56% among 390,000; further: nearly all actives have a fitted effect of over 70% in size
#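 HP1-beta protein (50 nM final) preincubated 30 min at room temperature with biotinylated H3(1-18)K9me3 peptide (50 nM) in PBS pH 7.4, 0.01% Tween-20, then compound added for 30 min. AlphaScreen streptavidin donor/nickel chelate acceptor beads (10 ug/mL final), 30 min dark, luminescence read.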
# JMJD2A Tudor inh: qHTS Assay for Inhibitors of JMJD2A-Tudor Domain; AlphaScreen JMJD2A-Tudor / H3K4me3 peptide binding; Potency, µM (highest dose often 114 µM), without a hit: top-dose activity change, negative = inhibition, most hits filed as inhibitors; hit rate 4.4% among 390,000; further: on the % scale 0 is the no-effect control and ±100 the full control effect; nearly all actives have a fitted effect of over 50% in size
# L3MBTL1 inh: qHTS Assay for the Inhibitors of L3MBTL1. AlphaScreen L3MBTL1–H3K9me1 peptide binding. hit rate 0.66% among 230,000. Potency, µM (series often up to 57.1 µM), for the others: at the highest dose activity, negative = inhibition, usual class: inhibitors. Lethal(3)malignant brain tumor-like protein 1 (Homo sapiens), Q9Y468; further: on the % scale 0 is the no-effect control and ±100 the full control effect; nearly all actives have a fitted effect of over 60% in size
#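 First, the protein-peptide complex forms for 30 min at room temperature (L3MBTL1 50 nM, biotinylated H3K9me1 peptide 75 nM). Next, compounds are pin-transferred and incubated 30 min. Finally, AlphaScreen beads are added and read after 30 min.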
# An asterisk follows results filed as active; u = inconclusive; x = not tested or not shown; [ ] = remark or other dose. Hits are enriched below; roughly 12% of the tested compounds scored in any of these assays. The call rests on the fitted dose curve; in most records, active means well fitted curve in the direction sought with a large enough effect; inconclusive means small, poorly fitted or top-dose-only effect, or another doubt; inactive means no such curve, though single readings can be large; an effect the other way counts as inactive or inconclusive. Potency means the concentration at half of the fitted maximal effect.
SMILES,BAZ2B block,Sfp inh,G9a block,HP1b binding inh,JMJD2A Tudor inh,L3MBTL1 inh
O=C(NCc1ccc(F)cc1)n1c(-c2ccccc2)c(P(=S)(c2ccccc2)c2ccccc2)c2ccccc21,x,x,x,x,-11.6%,x
O=[N+]([O-])/C=C/c1cn(Cc2ccccc2)c2ccccc12,12.1%[57.1 µM],u,u,0.7%,-19.5%,10.5%
CCC(C)C(=O)N1c2ccccc2C(=C2SC(C(=O)OC)=C(C(=O)OC)S2)C(=S)C1(C)C (stereo not given),8.91µM*,50.1µM*,u,u,8.91µM*,u
Cc1nc2ccc(S(=O)(=O)Nc3cc(-c4nc5cccnc5s4)ccc3C)cc2s1,-24.8%,-6.6%,50.1µM*,26.7%,-7.0%,-6.9%
COC(=O)c1c(NC(=O)c2cc3nc(-c4ccc(Br)cc4)cc(C(F)(F)F)n3n2)sc2c1CCCC2,2.1%,x,10.8%[59 µM],18.4%,-12.3%,x
COc1ncc2nc(-c3ccc(F)cc3)c(=O)n(Cc3ccc(F)cc3)c2n1,x,-15.3%,0.1%[0.501 µM],x,x,x
COC(=O)C/C=C\[C@@H](C)[C@@H](/C=N\OC[C@@H](O)COCc1ccco1)OC,x,23.0%,x,x,x,x
COc1ccc(-c2cnnn2-c2ccc(NC(=O)c3c(F)cccc3F)cc2)cc1,-29.7%,x,-23.0%[59 µM],15.1%,-35.2%,x
O=C(Cc1ccccc1)NC(NNc1ccccc1)(C(F)(F)F)C(F)(F)F,6.1%,8.6%,10µM*,u,u,9.2%
COc1ccc(NC(=S)Nc2ccc3nc(C)c(C)nc3c2)cc1,0.5%,-17.1%,44.7µM*,7.8%,-13.5%,1.9%
CCN1C=C(Cc2ccc(OC)cc2)C2=C(C1)C(c1ccc(OC)cc1)C(C#N)=C(N)O2 (stereo not given),44.7µM*,-21.8%,u,-28.9%,u,-17.5%
CN(C)CCN(C(=O)c1ccc2ccccc2c1)c1nc2c(F)cc(F)cc2s1,-23.4%[57.1 µM],-2.8%,50.1µM*,-15.7%[57 µM],u,x
CCN(CC)c1ccc(NC(=O)CN2C(=O)c3cccnc3Oc3ccccc32)c(C)c1,u,x,8.91µM*,-19.6%,u,x
Cc1csc2nc(COC(=O)CNC(=O)c3ccc(F)cc3)cc(=O)n12,-0.4%,x,18.2%[59 µM],-7.5%,-14.7%,x
O=C(COC(=O)c1cc([N+](=O)[O-])ccc1N1CCOCC1)Nc1ncc(Cl)cc1Cl,44.7µM*,-5.0%,9.2%[12.7 µM],1.1%,u,x
COc1ccc2oc(C(=O)Nc3ccccc3N3CCOCC3)c(C)c2c1,7.9%,x,44.7µM*,9.7%,-12.8%,2.0%
Cc1ccc(N/N=C2\CCS(=O)(=O)c3sccc32)cc1,u,-45.2%,8.91µM*,12.9%,u,-2.3%
COC(=O)c1[nH]c2ccccc2c1NC(=O)CN1CCN(c2cccc(OC)c2)C(C)C1 (stereo not given),u,-4.3%,11.7%[2.33 µM],u,15.8µM*,x
Cn1cccc1C(=O)NCC1COc2ccccc2O1 (stereo not given),-31.5%,x,50.1µM*,-8.0%,-31.0%,-5.9%
CCOC(=O)C1CCN(c2ncnc3c2nc2n3CCCCC2)CC1,-4.5%,x,8.5%[59 µM],8.0%,-16.5%,x
CCc1ccccc1N(CC)C(=O)c1c(C)oc2ncnc(N3CCOCC3)c12,3.3%[57.1 µM],x,-4.1%[59 µM],-6.3%,-29.8%,x
CCc1ccc(N(CC)C(=O)c2cc3c(=O)oc4ccc(C)cc4c3s2)cc1,-1.0%,x,-4.8%[59 µM],50.4%,8.4%,x
COc1ccc(C)cc1NS(=O)(=O)c1ccc2c(c1)[C@H]1C=CC[C@H]1[C@@H](c1cccc(Cl)c1)N2,u,x,2.82µM*,1.8%,u,x
CCOc1ccc(CNCc2c(C(=O)O)n(Cc3ccccc3C)c3cc(OC)ccc23)cc1OC,-15.9%,x,-24.2%[59 µM],24.6%,-9.9%,x
Cc1cc2c(cc1S(=O)(=O)N(C)C1CCCCC1)OCC(=O)N2,2.1%,2.4%,7.1%,28.3%,-9.9%,-4.0%
SMILES,BAZ2B block,Sfp inh,G9a block,HP1b binding inh,JMJD2A Tudor inh,L3MBTL1 inh
COC(=O)c1sc(N2C(=O)c3oc4ccc(C)cc4c(=O)c3C2c2ccc(O)c(OC)c2)nc1C (stereo not given),-1.8%[57.1 µM],x,-1.5%[59 µM],17.1%,-19.9%,x
CCCCCCCCCCCCCCC[C@H](O)[C@H](N)CO,x,70.8µM*,17.4%[59 µM],x,x,x
O=C(c1ccco1)N1CCN(c2ncnc3c2[nH]c2ccccc23)CC1,7.5%,-4.7%,-33.6%[59 µM],x,x,37.6%
O=C(CSc1nncs1)Nc1cc(S(=O)(=O)N2CCOCC2)ccc1N1CCCC1,-6.3%,x,35.5µM*,25.7%,-4.1%,-5.7%
COCCCN1CCc2[nH]c(=S)[nH]c(=O)c2C1,-36.6%,50.1µM*,35.5µM*,13.1%,u,9.2%
CCc1ccc(NC(=O)C2CCN(S(=O)(=O)c3c(C)noc3/C=C\c3ccc(OC)cc3)CC2)cc1,x,x,4.0%[59 µM],27.9%,-3.7%,x
COc1ccc(Nc2ccc(N3C(=O)CCC3=O)cc2[N+](=O)[O-])cn1,-9.3%,5.7%,9.2%,32.4%,6.1%,u
CC1(C)Cc2ccccc2/C(=C/C(=O)N2CCCCCC2)N1,56.2µM*,-28.1%,35.5µM*,0.0%,u,x
O=C(CSc1nc2ccc(Cl)cc2[nH]1)c1c[nH]c2ccccc12,-18.7%,22.7%,20µM*,30.2%,-9.9%,-6.4%
Cc1cccc(C(=O)Nc2ccc(N3CCC(N4CCCCC4)CC3)c(C(=O)O)c2)c1,-13.6%,x,-32.1%[59 µM],19.0%,-19.7%,x
CCCCn1c(N)c(N(CCOC)C(=O)c2cc(-c3ccc(C)cc3)nc3ccccc23)c(=O)[nH]c1=O,6.2%,x,-17.9%[0.501 µM],35.3%,-3.6%,-17.3%
O=C1NN(c2ccc(Cl)cc2)C(=O)/C1=C\c1ccc(-c2cccc(C(=O)O)c2)o1,56.2µM*,-2.7%,15.8µM*,44.7µM*,35.5µM*,x
CC(C)(C)c1ccc(COn2c(=O)c(-c3ccco3)[n+]([O-])c3ccccc32)cc1,-9.9%,56.2µM*,u,27.9%,9.5%,x
O=C(Cc1ccccc1)NCc1ccccn1,7.2%,15.5%,0.0%[0.501 µM],34.3%,7.6%,15.8%
CCOC(=O)c1cccc(NC(=O)CCc2c(C)nc3c4cccnc4nn3c2C)c1,-1.0%,x,16.2%[59 µM],46.1%,-7.9%,x
O=c1[nH]c(/C=C/c2ccc([N+](=O)[O-])cc2)c([N+](=O)[O-])c(=O)[nH]1,-4.1%,0.3%,28.2µM*,5.7%,-2.7%,-7.6%
O=c1oc2ccccc2c(Nc2cc3ccccc3cc2O)c1[N+](=O)[O-],11.2µM*,-9.6%,u,-8.4%,u,-23.8%
CN(C)CCN(C(=O)c1ccco1)c1nc2c(F)cc(F)cc2s1,-8.7%,x,0.2%[59 µM],20.4%,-16.2%,x
